Experimental data reported in PubChem BioAssay AID463173 (ICCB-Longwood Screening Facility, Harvard Medical School, 2010).
Screen size: about 52,000 compounds; about 4,300 (8.3%) were called active. This is one part of a sample in which actives are shown more often than they occur. Unmarked numbers belong to inactive results. No stated cut-off is given here; in the data, active means survival mostly below about 52% (no sharp cut-off); inactive means mostly above about 56%.

The molecules below were run on DeltatarO mutant (assay: growth inhibition of S. aureus wild type versus tarO mutant, primary screen, teichoic acid synthesis inhibitors, RN4220, OD600 (AID 463173)). Conditions: OD600, 18 h, stronger effect = lower value, screened at 18.75 µg/mL (by protocol).
For `CCOc1ccccc1NC(=O)Cn1ncc2c([nH]c3ccccc32)c1=O`, the survival was 126%.
Work on `O=C(NCc1ccc(F)cc1)c1cc(-c2ccc(Cl)cc2)n[nH]1` yielded a survival of 85%.
In the case of `CC(=O)Nc1ccc(Nc2c(CCC(C)C)c(C)c(C#N)c3nc4ccccc4n23)cc1`, the survival is reported as 136%.
Molecule `COc1cccc(N=Nc2c(O)[nH]c(=O)[nH]c2=O)c1` has a survival of 101%.
Work on `NC(=O)CN(C1CCCCC1)S(=O)(=O)c1ccc(Br)cc1` yielded a survival of 96%.
Work on `CCc1ccccc1N(C)C(=O)c1cn(CC(C)C)c(=O)c2cc(OC)c(OC)cc12` yielded a survival of 73%.
In the case of `O=C(CCn1cccn1)Nc1ccc(Br)cc1F`, the survival is reported as 93%.
`Cc1ccccc1CNCCSc1nnnn1C` gave a survival of 84%.
Work on `COc1ccc(Nc2ncc(C(=O)Nc3cccc(OC)c3)c3ccccc23)cc1` yielded a survival of 106%.
Work on `Cc1ccc(OCCSc2nc3ccc(NC(=O)c4ccco4)cc3s2)cc1` yielded a survival of 84%.
For `N#Cc1ccccc1Cn1c(=O)n(-c2ccc(F)c(Cl)c2)c(=O)c2sccc21`, the survival was 112%.
`COC(=O)C(C)Sc1cc(C)c2ccccc2n1` (stereo not drawn) showed a survival of 76%.
`CC(C)c1ccc(S(=O)(=O)Nc2cc3c(cc2NCc2ccccc2)n(C)c(=O)n3C)cc1` was tested, and the survival was 39% (active).
`Cc1ccccc1Cn1nnc2c(=O)[nH]c(C3CCN(C(=O)c4ccccc4)CC3)nc21` was tested, and the survival was 17% (active).
For `Cc1cccc(NC(=O)c2oc3ccccc3c2NC(=O)c2cc(=O)c3cc(Cl)ccc3o2)c1`, the survival was 43% (active).
Molecule `Cc1c(C(=O)Nc2ccc(F)cc2)sc2nc[nH]c(=O)c12` has a survival of 122%.
`CCOC(=O)c1c(NC(=O)c2cc(=O)c3ccc(C)cc3o2)sc(C)c1C` gave a survival of 100%.
`Cc1cc(C(=O)Nc2ccccc2C(=O)O)c(C)o1` was tested, and the survival was 66%.
`Fc1ccc(F)c(Nc2c3c(nc4ccc(Cl)cc24)CCC3)c1` was tested, and the survival was -18% (active).
In the case of `CCOc1ccc(CNC(=O)C2CCCN(c3nn4cc(-c5ccc(OC)cc5)nc4s3)C2)cc1` (stereo not drawn), the survival is reported as 99%.
`CCC(=O)N1CCc2cc(Br)cc(S(=O)(=O)N3CCC(C(=O)Nc4cccc(C)c4)CC3)c21` was tested, and the survival was 80%.
With `CCOc1ccc2c(c1)c(=O)c(S(=O)(=O)c1ccc(C)cc1)cn2CC(=O)Nc1ccc(C)cc1` the survival was 66%.
In the case of `O=C(OCc1ccccc1)Sc1nnc(-c2ccccc2Cl)o1`, the survival is reported as 90%.
With `Cc1ccc(NC(=O)CCNS(=O)(=O)c2cccc3nonc23)cc1Cl` the survival was 39% (active).
In the case of `Cc1cccc(NC(=O)c2sc(-n3nc(C)c(CCC(C)C)c3C)nc2C)c1`, the survival is reported as 53%.
In the case of `Cc1ccc(Cl)cc1N1CCN(S(=O)(=O)c2ccc3[nH]c4c(c3c2)CCCC4)CC1`, the survival is reported as 72%.
In the case of `Clc1ccccc1CSc1nnc(C2CCNCC2)o1`, the survival is reported as 89%.
In the case of `CCOC(=O)c1scc(-c2ccccc2)c1S(=O)(=O)N1CCN(c2ccccc2OC)CC1`, the survival is reported as 94%.
In the case of `CCOc1ccc(-n2nc3ccc(NC(=O)Cc4ccccc4)cc3n2)cc1`, the survival is reported as 74%.
For `COc1cc2c(cc1OC)C(c1ccc(F)cc1)N(c1ccc(F)cc1)C(=O)C2` (stereo not drawn), the survival was 105%.
`Cc1ccc(-c2nnc(Nc3ccc(O)cc3)c3ccccc23)cc1S(=O)(=O)NCC1CCCO1` (stereo not drawn) showed a survival of 93%.
`CC1=C(C(=O)Nc2cccc(C(F)(F)F)c2)C2(CCN(C(C)C)CC2)OC1=O` gave a survival of 84%.
`Cc1ccc(CNc2ccc(-c3nc(-c4ccccn4)no3)cc2[N+](=O)[O-])cc1` was tested, and the survival was 104%.
Work on `CC1CCN(CCCNC(=O)c2cc(Sc3ccc(F)cc3)nc3ccccc23)CC1` yielded a survival of 68%.
In the case of `O=C(COc1ccccc1)N(Cc1cccnc1)c1nc2c(F)cccc2s1`, the survival is reported as 84%.
`O=S(=O)(c1ccc(Cl)cc1)c1nnn2c1nc(NCc1ccc3c(c1)OCO3)c1sccc12` showed a survival of 69%.
For `Cc1ccc(-c2nc(S(=O)(=O)c3ccc(Cl)cc3)c(N3CCCCC3)o2)cc1`, the survival was 11% (active).
In the case of `Cc1ccc(C(=O)Nc2cccc(O)c2)cc1S(=O)(=O)N1CCCCCC1`, the survival is reported as 79%.
`CCOC(=O)c1ccc2c(c1)[C@@H]1C=CC[C@@H]1[C@H](c1cccc(OC)c1OC)N2` was tested, and the survival was -10% (active).
In the case of `COc1ccc(CCNC(=O)CCn2c(=O)c3ccccc3n(Cc3ccccc3F)c2=O)cc1OC`, the survival is reported as 93% (active).
In the case of `COc1ccc(C(=O)Nc2cc(NC(=O)c3ccco3)ccc2OC)cc1Cl`, the survival is reported as 54%.
Molecule `O=C1c2[nH]nc(-c3ccccc3O)c2C(c2cccc(Br)c2)N1Cc1ccncc1` (stereo not drawn) has a survival of 85%.
Molecule `Cc1ccc(Nc2c(-c3ccc(N4CCOCC4)cc3)nc3c(C)cccn23)cc1` has a survival of 56%.
Work on `COc1cc(C)ccc1OCCn1c(-c2ccc(Cl)cc2)nc2ccccc2c1=O` yielded a survival of 62%.
`CCOc1ccc(-c2cc(NC(=O)Nc3cccc(C(C)=O)c3)c(C(=O)OC)s2)cc1` showed a survival of 53%.
`COc1ccc(C(=O)Nc2ccc(NC(=O)c3cccs3)cc2)cc1OC` showed a survival of 72%.
For `CC(C)CCN1C(=O)c2ccccc2CC1(C)C(=O)NC1CCC(C)CC1` (stereo not drawn), the survival was 100%.
`COC(=O)Cn1c(C(=O)OC)cc2c1ccn2-c1ccc(F)cc1` was tested, and the survival was 93%.
`CC1CCCN(S(=O)(=O)c2cc(C(=O)NCCc3ccccc3)n(C)c2)C1` (stereo not drawn) gave a survival of 73%.
`Cc1ccc(Cn2c(=O)c3cccnc3n(CC(=O)Nc3cc(Cl)ccc3C)c2=O)cc1` was tested, and the survival was 85%.
Work on `CC(C)c1ccc(Nc2c(-c3ccccc3O)nc3cnccn23)cc1` yielded a survival of 55%.
With `O=C(/C=C/c1cn(CC(O)CN2CCCCCC2)c2ccccc12)c1ccc(Br)cc1` (stereo not drawn) the survival was -3% (active).
`COc1ccc(CCn2c(=O)c3cccnc3n(CC(=O)Nc3c(C)cc(C)cc3C)c2=O)cc1OC` showed a survival of 90%.
In the case of `N#CCCCN1C(=O)C(=C(C#N)C#N)c2ccccc21`, the survival is reported as 75%.
In the case of `COc1cccc(N2CCN(S(=O)(=O)c3ccc(-c4ccno4)cc3OC)CC2)c1`, the survival is reported as 64%.
`COc1cc2cc(CN(Cc3ccc4c(c3)OCO4)C(=O)NCc3ccccc3)c(=O)[nH]c2cc1OC` was tested, and the survival was 102%.
`CC(=O)NC1CCN(C(=O)Nc2ccccc2)CC1` was tested, and the survival was 91%.
Molecule `COc1cccc(N2CCN(C(=O)c3nn(C)c4c3CSc3ccc(C)cc3-4)CC2)c1` has a survival of 117%.
For `CC(=O)c1ccc(NC(=O)c2cc(S(=O)(=O)N3CCOCC3)ccc2C)cc1`, the survival was 49% (active).
In the case of `COc1ccccc1N1CCN(C(CNC(=O)C(=O)NCCCN(C)C)c2cccnc2)CC1` (stereo not drawn), the survival is reported as 61% (active).
For `COc1cccc(C(C(=O)NC2CCCCC2)N(C(=O)c2ccccn2)c2cccnc2)c1` (stereo not drawn), the survival was 81%.
For `CCSc1ncc(Cl)c(C(=O)N(Cc2ccccc2)c2ccc(OC)cc2)n1`, the survival was 100%.
With `CCc1ccc(C(=O)Nc2cccc(-c3nc4cc(C(C)C)ccc4o3)c2)cc1` the survival was 41% (active).
For `Oc1ccccc1-c1nc(/C=C/c2ccccc2Cl)no1`, the survival was 67%.
For `CC1CCN(c2nc3c(S(=O)(=O)c4ccccc4)nnn3c3ccsc23)CC1`, the survival was 113%.
For `Fc1ccccc1C(NCCc1ccc(Cl)cc1)c1nnc(-c2ccccc2)o1` (stereo not drawn), the survival was -9% (active).
`COc1ccc(OCC(=O)Nn2cnnc2)cc1` was tested, and the survival was 73%.
`COc1cccc(CNS(=O)(=O)c2ccc3c(c2)C(C(C)C)C(=O)N3)c1` (stereo not drawn) showed a survival of 129%.
In the case of `Cc1ccc(S(=O)(=O)CC(=O)N2CCN(c3nc4c(F)cccc4s3)CC2)cc1`, the survival is reported as -5% (active).
`CCC1CN(C(=O)N2CCC(C(=O)N3CCN(c4ccccc4F)CC3)CC2)c2ccccc2O1` (stereo not drawn) showed a survival of 97%.
In the case of `COc1cccc(CNC(=O)COCc2cc(-c3ccc4c(c3)OCO4)on2)c1`, the survival is reported as 37% (active).
In the case of `COc1ccc(CCNC(=O)c2c(O)nc3ccccn3c2=O)cc1OC`, the survival is reported as 54%.
`Cc1cc2oc(C(=O)Nc3cccc(-c4nc5ccccc5o4)c3)c(C)c2cc1C` gave a survival of 74%.
In the case of `CCN(C(=O)c1cc2c(=O)oc3ccccc3c2s1)c1ccc(C)c(C)c1`, the survival is reported as 15% (active).
With `CSc1cccc(NC(=O)C2CCCN(S(=O)(=O)c3ccc4c(c3)CCCN4C(C)=O)C2)c1` (stereo not drawn) the survival was 71%.
With `CC(=O)c1ccc(NC(=O)c2nc(-c3ccccc3)n(-c3ccc(Cl)cc3)n2)cc1` the survival was 49% (active).
In the case of `CCCCN(C)CC(O)Cn1cc(/C=C/C(=O)c2ccc(OC)c(OC)c2)c2ccccc21` (stereo not drawn), the survival is reported as 67%.
For `CCC(=O)N(c1nnc(-c2cc(OC)c(OC)c(OC)c2)s1)C1CCCC1`, the survival was 65%.
`Cc1ccc(NC(=O)CSc2nc3nc(C)c(Cc4ccccc4)c(C)n3n2)cc1` showed a survival of 60%.
`COc1ccc(-c2onc(C)c2C)cc1S(=O)(=O)N1CCN(c2ccc(Cl)cc2)CC1` showed a survival of 64%.
In the case of `COC(=O)c1cc2oc(C)cc2n1Cc1cccc(Cl)c1`, the survival is reported as -8% (active).
In the case of `O=C(CSC1=NCCN1)C1COc2ccccc2O1` (stereo not drawn), the survival is reported as 88%.
In the case of `CNC(=O)CN(C1CCCCC1)S(=O)(=O)c1ccc(C)cc1`, the survival is reported as 75%.
`COc1cccc(CNC(=O)C(Cc2ccccc2)NS(=O)(=O)c2ccc3c(c2)CCN3C(C)=O)c1` (stereo not drawn) was tested, and the survival was 70%.
`COCCNC(=O)C1CCN(C(=O)c2cc3sccc3n2Cc2ccc(Cl)cc2)CC1` showed a survival of 110%.
`Cc1ccc(-n2nc3c(=O)n(CCCC(=O)NCCc4ccccc4Cl)nc(C)c3c2C)cc1` gave a survival of 91%.
In the case of `C=CCc1cccc2cc(-c3nc4ccc(C)cc4[nH]3)c(=O)oc12`, the survival is reported as 0% (active).
`COc1ccc(-c2nnn(CC(=O)N(Cc3ccccc3)C(C)C(=O)NC3CCCC3)n2)cc1OC` (stereo not drawn) was tested, and the survival was 84%.
